Results published in the supplement of paper PMC8975748.
Structures can show the parent of a compound that is named as a salt.

These compounds were tested on Saccharomyces cerevisiae BY4741 SeMeCo community (assay: z-score of subpopulation abundance vs DMSO median, subpopulation auxotrophic for HLUM; higher = larger share of this subpopulation than in DMSO controls). Conditions: 10 µM; 24 h; SM minimal medium; subpopulation (auxotrophy): HLUM.
Description: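 Fluorescent four-plasmid SeMeCo (self-establishing metabolically cooperating S. cerevisiae BY4741 community; plasmids pH-mRuby2, pL-mWasabi, pU-eCFP, pM-TagRFP657) was grown 24 h in minimal SM medium with each Selleck FDA-approved drug at 10 µM in 384-well plates. Cells were fixed and imaged by high-content confocal microscopy. For each auxotrophic subpopulation (and the prototroph), a z-score gives the deviation from the DMSO vehicle-control population median.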

Row | SMILES | z-score of subpopulation abundance
1 | Cc1c(Nc2ncccc2C(=O)O)cccc1C(F)(F)F [Flunixin Meglumin] | 0
2 | Cc1nc2n(c(=O)c1CCN1CCC(c3noc4cc(F)ccc34)CC1)CCCC2 [Risperidone] | -0.21
3 | CCn1cc(C(=O)O)c(=O)c2cc(F)c(N3CCN(C)CC3)cc21 [Pefloxacin Mesylate] | -0.95
4 | CN[C@@H]1[C@@H](O)[C@@H](O[C@@H]2[C@@H](O)[C@H](O[C@H]3O[C@H](CN)[C@@H](O)[C@H](O)[C@H]3O)[C@@H](N)C[C@H]2NC(=O)[C@@H](O)CN)OC[C@]1(C)O [Isepamicin Sulphate] | -0.09
5 | Cc1ncc([N+](=O)[O-])n1CC(C)O (stereo not given) [Secnidazole] | -0.46
6 | C/C=C1\[C@H]2C=C(C)C[C@]1(N)c1ccc(=O)[nH]c1C2 [(-)-Huperzine A (HupA)] | -0.57
7 | CCS(=O)(=O)CCn1c([N+](=O)[O-])cnc1C [Tinidazole] | -0.4
8 | CN(C)CCN1C(=O)c2cccc3cc(N)cc(c23)C1=O [Amonafide] | -0.08
9 | CCN(CC)CCNC(=O)c1cc(S(C)(=O)=O)ccc1OC [Tiapride Hydrochloride] | 2.52
10 | COc1ccc([C@@H]2Sc3ccccc3N(CCN(C)C)C(=O)[C@@H]2OC(C)=O)cc1 [Diltiazem HCl] | -0.3
11 | COC(=O)C1=C(C)NC(C)=C(C(=O)OCCN2CCN(C(c3ccccc3)c3ccccc3)CC2)C1c1cccc([N+](=O)[O-])c1 (stereo not given) [Manidipine] | 0.6
12 | CCCc1nn(C)c2c(=O)[nH]c(-c3cc(S(=O)(=O)N4CCN(C)CC4)ccc3OCC)nc12 [Sildenafil Mesylate] | 0.08
13 | CCOC(=O)C1=C[C@]2(CC)CCCN3CCc4c(n1c1ccccc41)[C@@H]32 [Vinpocetine] | 0.54
14 | CC[C@@H]1/C=C(\C)C[C@H](C)C[C@H](OC)[C@H]2O[C@@](O)(C(=O)C(=O)N3CCCC[C@H]3C(=O)O[C@H](/C(C)=C/[C@@H]3CC[C@@H](O)[C@H](OC)C3)[C@H](C)[C@@H](O)CC1=O)[C@H](C)C[C@@H]2OC [Ascomycin (FK520)] | 2.95
15 | CS(=O)(=O)Nc1ccc([N+](=O)[O-])cc1Oc1ccccc1 [Nimesulide] | 0.87
16 | Cc1c(S(=O)(=O)O)oc2c1C(=O)C(=O)c1c-2ccc2c1CCCC2(C)C [Tanshinone IIA sulfonate (sodium)] | 1.74
17 | CCN1CCCC1CNC(=O)c1cc(S(=O)(=O)CC)c(N)cc1OC (stereo not given) [Amisulpride] | -0.8
18 | CCOc1cc(NC(C)=O)ccc1C(=O)OC [Ethopabate] | 2.14
19 | CC(C)[N+](C)(CCOC(=O)C1c2ccccc2Oc2ccccc21)C(C)C [Propantheline bromide] | -0.56
20 | CCn1cc(C(=O)O)c(=O)c2cc(F)c(N3CCNCC3)nc21 [Enoxacin Sesquihydrate] | -0.27

Row | SMILES | z-score of subpopulation abundance
21 | CCCCCCCCCCCCCCCCOP(=O)([O-])OCC[N+](C)(C)C [Miltefosine] | 161
22 | Nc1ccc(/N=N/c2ccccc2)c(N)n1 [Phenazopyridine HCl] | -0.54
23 | Clc1ccc(C(Cn2ccnc2)OCc2ccsc2Cl)c(Cl)c1 (stereo not given) [Tioconazole] | 15.6
24 | CSCC1CN(/N=C/c2ccc([N+](=O)[O-])o2)C(=O)O1 (stereo not given) [Nifuratel] | 1.35
25 | CN(C)CCc1c[nH]c2ccc(Cn3cncn3)cc12 [Rizatriptan Benzoate] | 0.89
26 | CN(C)CCCN1c2ccccc2CCc2ccc(Cl)cc21 [Clomipramine HCl] | 1.45
27 | CN(C)c1ccc(O)c2c1C[C@H]1C[C@H]3[C@H](N(C)C)C(=O)C(C(N)=O)=C(O)[C@@]3(O)C(=O)C1=C2O [Minocycline HCl] | 0.19
28 | Oc1ccc(C2CNCCc3c2cc(O)c(O)c3Cl)cc1 (stereo not given) [Fenoldopam mesylate] | 1.24
29 | Nc1ccc(S(=O)(=O)Nc2ncccn2)cc1 [Sulfadiazine] | 1.03
30 | Cc1ccsc1/C=C/C1=NCCCN1C [Morantel tartrate] | -0.47
31 | CCCCOC(=O)c1ccc(O)cc1 [Butylparaben] | 0.07
32 | O=C(Cn1cnnn1)N[C@@H]1C(=O)N2C(C(=O)O)=C(CSc3nncs3)CS[C@H]12 [Ceftezole sodium] | 0.82
33 | CN1CCN(C2=Nc3ccccc3Oc3ccc(Cl)cc32)CC1 [Loxapine Succinate] | 0.78
34 | N/C(=N\N=C\c1ccc(Cl)cc1)N/N=C/c1ccc(Cl)cc1 [Robenidine Hydrochoride] | 18.1
35 | Clc1ccc(COC(Cn2ccnc2)c2ccc(Cl)cc2Cl)c(Cl)c1 (stereo not given) [Miconazole] | 9.68
36 | CCc1cccc2c3c([nH]c12)C(CC)(CC(=O)O)OCC3 (stereo not given) [Etodolac] | -0.89
37 | COc1cc(C(C)=O)ccc1OCCCN1CCC(c2noc3cc(F)ccc23)CC1 [Iloperidone] | -0.49
38 | CCN(CC)CCOc1ccc2c(c1)C(=O)c1cc(OCCN(CC)CC)ccc1-2 [Tilorone dihydrochloride] | -0.11
39 | Nc1ccc2cc3ccc(N)cc3nc2c1 [Proflavine] | -1.99
40 | CN(CCN1CCC(OC(=O)Nc2ccccc2-c2ccccc2)CC1)C(=O)c1ccc(CN2CCC(C(N)=O)CC2)cc1 [Revefenacin] | -0.7
